# Results: PubChem BioAssay (NCATS)
# Values joined by “and” are separate entries in the source; they are usually repeats but may differ in a detail not shown here. Equal entries are not always repeated. Inconclusive results are not listed. For some assays here: Potency and affinity values are given separately. Some structures have more than one record in an assay (separate samples or runs), and their calls can disagree. Active and inactive are the calls of the source. Unless noted, no rule for the calls is given here.
# Legend:
# [1] = qHTS Assay for Identifying Gametocytocidal Compounds (AID 743244; active = well fitted curve in the direction sought with a large enough effect; an effect the other way counts as inactive or inconclusive;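 also: % is scaled to controls: 0 for no effect and ±100 for the full control effect; actives lower the fluorescent signal which means gametocytes are killed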); conditions: P. falciparum 3D7 stage III-V gametocytes, alamarBlue, 72 h; max response: stronger effect = lower value
# Procedure, shortened: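 In this qHTS viability screen, late-stage 3D7 gametocytes are incubated with compound for 72 h, then with alamarBlue for 24 h; reduced resorufin fluorescence marks killing.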
# [2] = qHTS assay for cell viability of HEK293 cells (AID 743288; active = well fitted curve in the direction sought with a large enough effect; an effect the other way counts as inactive or inconclusive; also: nearly all actives have a fitted effect of over 50% in size; also: potency is read from the fitted curve at half-maximal effect; as to max response: % is scaled to controls: 0 for no effect and ±100 for the full control effect); conditions: ATP luminescence (CellTiter-Glo), 18 h; max response: stronger effect = lower value
# Procedure, shortened: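 Quantitative high-throughput screen: compounds were pinned onto parental HEK293 cells (2,000 per well) after a minimum 5 h settling at 37 C, incubated 18 h at 37 C, and intracellular ATP measured by luciferase luminescence.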
# [3] = qHTS profiling of the MIPE4 collection as inhibitors of Plasmodium falciparum (3D7) proliferation (AID 743344);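 also: scaled between DMSO vehicle wells and 0.29 µM artemisinin as full inhibition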; conditions: P. falciparum 3D7 in erythrocytes, SYBR Green DNA fluorescence, 72 h; at 28.5 µM (top of the series) unless noted
# Procedure, shortened: (§1)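 Parasite DNA was quantified by SYBR Green I fluorescence (ex 485, em 535 nm) after overnight lysis in saponin/Triton buffer at room temperature. Cultures at 0.3% parasitemia and 2.5% hematocrit were first exposed to compound for 72 h at 37 C; signals were normalised to artemisinin (0.29 uM) and vehicle wells.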
# [4] = qHTS profiling of the MIPE4 collection as inhibitors of Plasmodium falciparum (DD2) proliferation (AID 743345); conditions: P. falciparum Dd2 in erythrocytes, SYBR Green DNA, 72 h; at 28.5 µM (top of the series) unless noted
# Procedure, shortened: as §1
# [5] = qHTS profiling of the MIPE4 collection as inhibitors of Plasmodium falciparum (DD2) proliferation (Rep 2) (AID 743346); conditions: P. falciparum Dd2 in erythrocytes, SYBR Green DNA, 72 h; at 28.5 µM (top of the series) unless noted
# Procedure, shortened: as §1
# [6] = qHTS profiling of the MIPE4 collection as inhibitors of Plasmodium falciparum (HB3) proliferation (AID 743347);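 also: plate controls were DMSO vehicle wells for no effect and artemisinin wells for full effect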; conditions: P. falciparum HB3 in erythrocytes, SYBR Green DNA, 72 h; at 28.5 µM (top of the series) unless noted
# Procedure, shortened: as §1
# [7] = Ebola virus entry assay, green fluorescence channel
# [8] = Ebola virus entry assay, blue channel fluorescence
# [9] = Ebola virus entry assay, ratio channel
# [10] = Ebola virus entry assay, green channel fluorescence
# [11] = Ebola virus entry assay, reporter ratio channel; AC50: Channel type: primary unless noted; outcome: Channel type: primary unless noted
# [12] = Ebola virus entry assay, blue channel (ratio component)
# [13] = qHTS assay for cell viability of the p53RE-bla HCT-116 cell line (AID 743292; active = well fitted curve in the direction sought with a large enough effect; an effect the other way counts as inactive or inconclusive; also: % is scaled to controls: 0 for no effect and ±100 for the full control effect; nearly all actives have a fitted effect of over 55% in size)
# Procedure, shortened: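 ATP-based luminescence, 16 h compound exposure at 37 C, p53RE-bla HCT-116 cells at 4,000/well.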
# For efficacy in this document: 0% is about no effect.
smiles,measurement,setting,value
C[C@@H]1O[C@@H](O[C@H]2C[C@@H](O)[C@]3(CO)[C@H]4[C@H](O)C[C@]5(C)[C@@H](C6=CC(=O)OC6)CC[C@]5(O)[C@@H]4CC[C@]3(O)C2)[C@H](O)[C@H](O)[C@H]1O,max response,[1],-6.85% (inactive) and -3.14% (inactive) and -2.93% (inactive)
same,Potency,[2],0.0631 µM (active)
same,"parasite growth, % of DMSO control",[3],81.9%
same,"parasite growth remaining, % of DMSO control (lower = more inhibition)",[4],95.7%
same,"parasite growth, % of control (lower = inhibition)",[5],124%
same,"growth, % of control",[6],101%
same,efficacy,[7],-93.6% (inactive)
same,AC50,[8],8.91 µM (active)
same,AC50,[9],0.708 µM (active)
same,outcome,[10],inactive
same,AC50,[11],0.708 µM (active)
CCn1cc(C(=O)O)c(=O)c2ccc(C)nc21,efficacy,[7],67.7% (inactive)
same,outcome,[8],inactive
same,outcome,[9],inactive
same,outcome,[11],inactive
COc1ccc2c(c1OC)CN1CCc3cc4c(cc3C1C2)OCO4 (centres undefined),max response,[1],4.63% (inactive)
same,"parasite growth, % of DMSO control",[3],12.7%
same,"parasite growth remaining, % of DMSO control (lower = more inhibition)",[4],24.6%
same,"parasite growth, % of control (lower = inhibition)",[5],10.1%
same,"growth, % of control",[6],7.61%
same,efficacy,[7],-21% (inactive)
same,outcome,[8],inactive
same,outcome,[9],inactive
same,outcome,[10],inactive
same,outcome,[11],inactive
same,outcome,[12],inactive
C=CC(=O)Nc1cc2c(Nc3ccc(F)c(Cl)c3)ncnc2cc1OCCCN1CCOCC1,efficacy,[7],99.2% (inactive)
same,AC50,[8],3.16 µM (active)
same,AC50,[9],2.82 µM (active)
same,AC50,[11],2.82 µM (active)
Cc1ccc2c(n1)Oc1ccc(C(C)C(=O)OCC(=O)N(C)C)cc1C2 (centres undefined),max response,[1],42.6% (inactive) and 2.17% (inactive)
same,efficacy,[7],-14% (inactive) and -11.2% (inactive)
same,outcome,[8],inactive
same,outcome,[9],inactive
same,outcome,[10],inactive
same,outcome,[11],inactive
CCCCCCCCCCCCCCCC[N+](C)(C)CC,efficacy,[7],-76.8% (inactive)
same,AC50,[8],25.1 µM (active)
same,AC50,[9],11.2 µM (active)
same,AC50,[11],11.2 µM (active)
OCCOc1ccccc1,max response,[1],3.27% (inactive) and 3.36% (inactive)
same,max response,[2],-3.53% (inactive) and -2.57% (inactive) and -13.5% (inactive)
same,Potency,[13],inactive
same,efficacy,[7],-12.5% (inactive)
same,outcome,[8],inactive
same,outcome,[9],inactive
same,outcome,[10],inactive
same,outcome,[11],inactive
same,outcome,[12],inactive
NC(=Nc1ccccc1)Nc1ccccc1,efficacy,[7],-28.5% (inactive)
same,AC50,[8],3.16 µM (active)
same,outcome,[9],inactive
same,AC50,[11],31.6 µM (active)
same,outcome,[11],inactive
COC[C@@H](NC(C)=O)C(=O)NCc1ccccc1,"parasite growth, % of DMSO control",[3],371%
same,"parasite growth remaining, % of DMSO control (lower = more inhibition)",[4],113%
same,"parasite growth, % of control (lower = inhibition)",[5],165%
same,"growth, % of control",[6],737%
same,efficacy,[7],-31.5% (inactive)
same,outcome,[8],inactive
same,outcome,[9],inactive
same,outcome,[10],inactive
same,outcome,[11],inactive
same,outcome,[12],inactive
CC(C)=CCOc1c2occc2cc2ccc(=O)oc12,max response,[1],-4.41% (inactive) and 18.6% (inactive)
same,efficacy,[7],19.5% (inactive)
same,AC50,[8],25.1 µM (active)
same,outcome,[9],inactive
same,outcome,[10],inactive
same,AC50,[11],25.1 µM (active)
CCCCCCCCCCCCCC[N+](C)(C)Cc1ccccc1,efficacy,[7],-210% (inactive)
same,AC50,[8],39.8 µM (active)
same,AC50,[9],25.1 µM (active)
same,AC50,[11],25.1 µM (active)
